# Source: the supplement of paper PMC12282887
# ± gives the standard deviation of the averaged measurements.
# Assays:
# Assay in all cases: promoter activity interaction Z-score (Lux/OD deviation from empty-vector control); higher = stronger promoter induction by the compound
# [1] = tested on: E. coli BW25113 acrABp lux reporter
# Outline: (§1)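 Low-copy luxCDABE promoter reporters were carried by E. coli BW25113, either wild type or lacking one of three genes, grown in 40 µl LB Lennox in 384-well plates at 37°C. Each compound was run at four 1:2 dilutions in biological duplicates, with OD600 and luminescence read every 30 min for 12 h. Integration used 0–8 h for wild type and 1–9 h for deletion strains, and wells under 10% of the median growth value were removed. Luminescence normalised to growth was fitted against a control, and the Z-transformed residual is the score.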
# [2] = tested on: E. coli BW25113 marRABp lux reporter
# Outline: as §1
# [3] = tested on: E. coli BW25113 micFp lux reporter
# Outline: as §1
# [4] = tested on: E. coli BW25113 ompFp lux reporter
# Outline: as §1
# [5] = tested on: E. coli BW25113 robp lux reporter
# Outline: as §1
# [6] = tested on: E. coli BW25113 soxSp lux reporter
# Outline: as §1
# [7] = tested on: E. coli BW25113 tolCp lux reporter
# Outline: as §1
# [8] = 12.9 µg/ml, genetic background: wild type
# [9] = 12.9 µg/ml, genetic background: ΔmarA
# [10] = 12.9 µg/ml, genetic background: Δrob
# [11] = 12.9 µg/ml, genetic background: ΔsoxS
# [12] = 25.8 µg/ml, genetic background: wild type
# [13] = 25.8 µg/ml, genetic background: ΔmarA
# [14] = 25.8 µg/ml, genetic background: Δrob
# [15] = 25.8 µg/ml, genetic background: ΔsoxS
# [16] = 51.6 µg/ml, genetic background: wild type
# [17] = 51.6 µg/ml, genetic background: ΔmarA
# [18] = 51.6 µg/ml, genetic background: Δrob
# [19] = 51.6 µg/ml, genetic background: ΔsoxS
# [20] = 103.1 µg/ml, genetic background: wild type
# [21] = 103.1 µg/ml, genetic background: ΔmarA
# [22] = 103.1 µg/ml, genetic background: Δrob
# [23] = 103.1 µg/ml, genetic background: ΔsoxS
structure (smiles),measurement,setting,value
CC(C)Cc1ccc(C(C)C(=O)O)cc1 (configuration not stated) [Ibuprofen],promoter activity interaction Z-score,[1]; [8],0.434 ± 0.3
same,promoter activity interaction Z-score,[1]; [9],-0.569 ± 0.69
same,promoter activity interaction Z-score,[1]; [10],0.0303 ± 0.11
same,promoter activity interaction Z-score,[1]; [11],0.455 ± 0.63
same,promoter activity interaction Z-score,[1]; [12],0.485 ± 0.088
same,promoter activity interaction Z-score,[1]; [13],0.667 ± 0.1
same,promoter activity interaction Z-score,[1]; [14],-0.156 ± 0.0041
same,promoter activity interaction Z-score,[1]; [15],-0.0442 ± 0.022
same,promoter activity interaction Z-score,[1]; [16],0.366 ± 0.24
same,promoter activity interaction Z-score,[1]; [17],-0.62 ± 0.53
same,promoter activity interaction Z-score,[1]; [18],0.236 ± 0.13
same,promoter activity interaction Z-score,[1]; [19],0.0533 ± 0.45
same,promoter activity interaction Z-score,[1]; [20],0.11 ± 0.073
same,promoter activity interaction Z-score,[1]; [21],2.18 ± 0.32
same,promoter activity interaction Z-score,[1]; [22],-0.393 ± 0.093
same,promoter activity interaction Z-score,[1]; [23],-0.205 ± 0.13
same,promoter activity interaction Z-score,[2]; [8],0.196 ± 0.28
same,promoter activity interaction Z-score,[2]; [9],0.232 ± 0.58
same,promoter activity interaction Z-score,[2]; [10],0.124 ± 0.06
same,promoter activity interaction Z-score,[2]; [11],0.193 ± 0.14
same,promoter activity interaction Z-score,[2]; [12],0.212 ± 0.12
same,promoter activity interaction Z-score,[2]; [13],0.172 ± 0.49
same,promoter activity interaction Z-score,[2]; [14],0.0582 ± 0.32
same,promoter activity interaction Z-score,[2]; [15],0.0302 ± 0.03
same,promoter activity interaction Z-score,[2]; [16],0.119 ± 0.036
same,promoter activity interaction Z-score,[2]; [17],-0.396 ± 0.089
same,promoter activity interaction Z-score,[2]; [18],0.159 ± 0.17
same,promoter activity interaction Z-score,[2]; [19],-0.0798 ± 0.073
same,promoter activity interaction Z-score,[2]; [20],-0.239 ± 0.093
same,promoter activity interaction Z-score,[2]; [21],0.541 ± 0.8
same,promoter activity interaction Z-score,[2]; [22],0.0177 ± 0.01
same,promoter activity interaction Z-score,[2]; [23],-0.0508 ± 0.43
same,promoter activity interaction Z-score,[3]; [8],0.145 ± 0.18
same,promoter activity interaction Z-score,[3]; [9],-0.00146 ± 0.055
same,promoter activity interaction Z-score,[3]; [10],-0.209 ± 0.0032
same,promoter activity interaction Z-score,[3]; [11],0.214 ± 0.16
same,promoter activity interaction Z-score,[3]; [12],0.384 ± 0.26
same,promoter activity interaction Z-score,[3]; [13],0.0835 ± 0.1
same,promoter activity interaction Z-score,[3]; [14],-0.0551 ± 0.11
same,promoter activity interaction Z-score,[3]; [15],0.0794 ± 0.022
same,promoter activity interaction Z-score,[3]; [16],-0.0155 ± 0.081
same,promoter activity interaction Z-score,[3]; [17],0.0304 ± 0.18
same,promoter activity interaction Z-score,[3]; [18],-0.00979 ± 0.056
same,promoter activity interaction Z-score,[3]; [19],0.259 ± 0.28
same,promoter activity interaction Z-score,[3]; [20],0.239 ± 0.31
same,promoter activity interaction Z-score,[3]; [21],-0.0514 ± 0.092
same,promoter activity interaction Z-score,[3]; [22],-0.0741 ± 0.16
same,promoter activity interaction Z-score,[3]; [23],0.193 ± 0.12
same,promoter activity interaction Z-score,[4]; [8],0.335 ± 0.31
same,promoter activity interaction Z-score,[4]; [9],0.335 ± 0.075
same,promoter activity interaction Z-score,[4]; [10],-0.132 ± 0.56
same,promoter activity interaction Z-score,[4]; [11],0.513 ± 0.44
same,promoter activity interaction Z-score,[4]; [12],0.726 ± 0.49
same,promoter activity interaction Z-score,[4]; [13],1.13 ± 1.1
same,promoter activity interaction Z-score,[4]; [14],0.704 ± 0.75
same,promoter activity interaction Z-score,[4]; [15],-0.184 ± 0.45
same,promoter activity interaction Z-score,[4]; [16],0.353 ± 0.34
same,promoter activity interaction Z-score,[4]; [17],0.469 ± 0.28
same,promoter activity interaction Z-score,[4]; [18],0.418 ± 0.24
same,promoter activity interaction Z-score,[4]; [19],0.0995 ± 0.085
same,promoter activity interaction Z-score,[4]; [20],0.349 ± 0.46
same,promoter activity interaction Z-score,[4]; [21],1.78 ± 0.81
same,promoter activity interaction Z-score,[4]; [22],0.954 ± 1.3
same,promoter activity interaction Z-score,[4]; [23],-0.0643 ± 0.52
same,promoter activity interaction Z-score,[5]; [8],0.839 ± 0.9
same,promoter activity interaction Z-score,[5]; [9],0.214 ± 0.091
same,promoter activity interaction Z-score,[5]; [10],0.6 ± 0.66
same,promoter activity interaction Z-score,[5]; [11],0.59 ± 0.11
same,promoter activity interaction Z-score,[5]; [12],1.19 ± 0.31
same,promoter activity interaction Z-score,[5]; [13],2.36 ± 0.11
same,promoter activity interaction Z-score,[5]; [14],0.557 ± 0.45
same,promoter activity interaction Z-score,[5]; [15],-0.577 ± 0.45
same,promoter activity interaction Z-score,[5]; [16],0.25 ± 0.22
same,promoter activity interaction Z-score,[5]; [17],-0.675 ± 0.18
same,promoter activity interaction Z-score,[5]; [18],0.24 ± 0.11
same,promoter activity interaction Z-score,[5]; [19],-0.0538 ± 0.089
same,promoter activity interaction Z-score,[5]; [20],0.337 ± 0.38
same,promoter activity interaction Z-score,[5]; [21],0.9946 ± 0.0074
same,promoter activity interaction Z-score,[5]; [22],0.346 ± 0.75
same,promoter activity interaction Z-score,[5]; [23],0.183 ± 1.1
same,promoter activity interaction Z-score,[6]; [8],0.233 ± 0.39
same,promoter activity interaction Z-score,[6]; [9],-0.0514 ± 0.082
same,promoter activity interaction Z-score,[6]; [10],-0.201 ± 0.088
same,promoter activity interaction Z-score,[6]; [11],0.159 ± 0.065
same,promoter activity interaction Z-score,[6]; [12],0.503 ± 0.48
same,promoter activity interaction Z-score,[6]; [13],0.0892 ± 0.08
same,promoter activity interaction Z-score,[6]; [14],-0.0188 ± 0.046
same,promoter activity interaction Z-score,[6]; [15],-0.109 ± 0.058
same,promoter activity interaction Z-score,[6]; [16],0.0184 ± 0.19
same,promoter activity interaction Z-score,[6]; [17],-0.0994 ± 0.11
same,promoter activity interaction Z-score,[6]; [18],0.111 ± 0.19
same,promoter activity interaction Z-score,[6]; [19],-0.0346 ± 0.014
same,promoter activity interaction Z-score,[6]; [20],-0.0139 ± 0.16
same,promoter activity interaction Z-score,[6]; [21],-0.0609 ± 0.081
same,promoter activity interaction Z-score,[6]; [22],-0.164 ± 0.23
same,promoter activity interaction Z-score,[6]; [23],-0.245 ± 0.15
same,promoter activity interaction Z-score,[7]; [8],-0.813 ± 0.87
same,promoter activity interaction Z-score,[7]; [9],0.0288 ± 1.6
same,promoter activity interaction Z-score,[7]; [10],-0.78 ± 0.64
same,promoter activity interaction Z-score,[7]; [11],-0.147 ± 0.44
same,promoter activity interaction Z-score,[7]; [12],0.563 ± 0.048
same,promoter activity interaction Z-score,[7]; [13],0.78 ± 1.2
same,promoter activity interaction Z-score,[7]; [14],-0.284 ± 1.6
same,promoter activity interaction Z-score,[7]; [15],-0.361 ± 0.24
same,promoter activity interaction Z-score,[7]; [16],-0.451 ± 0.093
same,promoter activity interaction Z-score,[7]; [17],-0.139 ± 0.2
same,promoter activity interaction Z-score,[7]; [18],0.442 ± 1.5
same,promoter activity interaction Z-score,[7]; [19],-0.22 ± 0.31
same,promoter activity interaction Z-score,[7]; [20],0.199 ± 1.1
same,promoter activity interaction Z-score,[7]; [21],0.757 ± 1.8
same,promoter activity interaction Z-score,[7]; [22],-0.377 ± 0.11
same,promoter activity interaction Z-score,[7]; [23],-0.341 ± 0.63
